“And” between values parts separate entries of the source, which are not always exact repeats. Equal values may be shown once. A structure can be active in one record and inactive in another. The source made the active and inactive calls. The calls were made as follows: active = hit-call score of the fitted dose curve at least 0.9, where 1 is the maximum; inactive = score below 0.9.

As a reminder, the AC50 is the midpoint of the concentration-response curve, whichever way the signal moves.

Test [1] can be described thus: ATG_PBREM_CIS: Attagene CIS-FACTORIAL HepG2 Assay for human Phenobarbital-responsive Enhancer Module (PBREM) (AID 2282955). As to conditions: HepG2 PBREM cis-reporter, Attagene multiplexed transcription; actives raise or lower the signal. Summed up:
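Transfected liver-derived HepG2 cells exposed 24 h; PBREM reporter transcript quantified via RT-PCR and capillary electrophoresis, with activity in either direction referenced to DMSO.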

Test [2] addresses Paired box protein Pax-6 (Homo sapiens) (UniProt P26367). Put plainly: ATG_Pax6_CIS: Attagene CIS-FACTORIAL HepG2 Assay for human Paired Box 6 (PAX6) (AID 2282956). As to conditions: HepG2 CIS-FACTORIAL PAX6 reporter transcription, RNA readout; actives raise or lower the signal. Summed up: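 HepG2 cells transiently transfected with cis-promoter-driven multiplexed reporter units sensing endogenous transcription factor activity; 24 h chemical exposure. Reporter mRNA quantified by RT-PCR, 6-FAM labelling, HpaI digestion and capillary electrophoresis; bidirectional fit versus DMSO baseline.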

A short description of test [3]: ATG_PXRE_CIS: Attagene CIS-FACTORIAL HepG2 Assay for human Pregnane X Receptor Element (PXRE) (AID 2282957). The note with it: HepG2 Attagene CIS-FACTORIAL PXRE reporter, mRNA; actives raise or lower the signal. Summed up:
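Cells: HepG2, transiently transfected reporter units under cis promoter control. Exposure: 24 h. Detection: reporter mRNA via RT-PCR/CE fluorescence; bidirectional fitting, DMSO-referenced.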

The nature of test [4]: ATG_PPRE_CIS: Attagene CIS-FACTORIAL HepG2 Assay for human Peroxisome Proliferator-activated Response Element (PPRE) (AID 2282958). As to conditions: HepG2 PPRE cis-element reporter, Attagene transcription factor profiling; actives raise or lower the signal. Summed up: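 Measured endpoint: PPRE-controlled reporter mRNA, detected by RT-PCR and capillary electrophoresis fluorescence, from transiently transfected HepG2 cells 24 h after dosing. Curves fitted in both directions using DMSO baseline.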

The nature of test [5]: ATG_RORE_CIS: Attagene CIS-FACTORIAL HepG2 Assay for human RAR-related Orphan Receptor Element (RORE) (AID 2282959). The note with it: HepG2 Attagene cis-factorial RORE reporter, mRNA; actives raise or lower the signal. Summed up: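 Transiently transfected HepG2 reporter cells were treated 24 h. Reporter transcripts were detected by RT-PCR and capillary electrophoresis, with bidirectional fitting against DMSO.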

A short description of test [6]: ATG_Sox_CIS: Attagene CIS-FACTORIAL HepG2 Assay for human SRY-box transcription factor (SOX) (AID 2282960). As to conditions: HepG2 Attagene cis-factorial SOX reporter, mRNA; actives raise or lower the signal. Summed up:
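Gain- or loss-of-signal endpoint, fitted bidirectionally with DMSO as negative control. Based on reporter mRNA from transfected HepG2 cells harvested 24 h post-treatment and quantified via RT-PCR and capillary electrophoresis.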

The target of test [7] is Transcription factor Sp1 (Homo sapiens) (UniProt P08047). The test is described as follows: ATG_Sp1_CIS: Attagene CIS-FACTORIAL HepG2 Assay for human Specificity Protein 1 (Sp1) (AID 2282961). As to conditions: HepG2 Sp1 cis-reporter transcription, actives raise or lower the signal. The gist of the method:
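Endpoint reflects endogenous Sp1 transcriptional activity, not an exogenous fusion protein: HepG2 cells with transfected cis-regulated reporters, 24 h dosing, RT-PCR/capillary electrophoresis mRNA read-out, DMSO-normalised bidirectional fit.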

The nature of test [8]: ATG_SREBP_CIS: Attagene CIS-FACTORIAL HepG2 Assay for human Sterol Regulatory Element Binding (SREBP) (AID 2282962). The note with it: HepG2 Attagene cis-factorial SREBP reporter, mRNA; actives raise or lower the signal. The gist of the method: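 HepG2 cells transiently transfected with multiplexed cis-promoter reporter units sensing endogenous transcription factors; reporter mRNA measured 24 h after dosing by RT-PCR, 6-FAM labeling, HpaI digestion and capillary electrophoresis. Bidirectional fit versus DMSO.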

Test [9] addresses Signal transducer and activator of transcription 3 (Homo sapiens) (UniProt P40763). The test is described as follows: ATG_STAT3_CIS: Attagene CIS-FACTORIAL HepG2 Assay for human Signal Transducer and Activator of Transcription 3 (STAT3) (AID 2282963). As to conditions: HepG2, Attagene cis-factorial STAT3 reporter transcription; actives raise or lower the signal. The gist of the method:
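Endogenous STAT3-responsive cis-element activity was read in transiently transfected HepG2 cells after 24 h treatment. Reporter transcripts were quantified via RT-PCR and capillary electrophoresis, with DMSO as negative control and bidirectional curve fitting.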

Test [10] can be described thus: ATG_TA_CIS: Attagene CIS-FACTORIAL HepG2 Assay for human TA Basal Promoter (AID 2282964). As to conditions: HepG2 Attagene CIS-factorial TA basal promoter reporter; actives raise or lower the signal. The gist of the method: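 Background-control readout: TA basal promoter reporter mRNA, fitted in both directions relative to DMSO. Measured by RT-PCR and capillary electrophoresis 24 hours after treating HepG2 human liver cells transiently carrying multiplexed cis-regulated reporter constructs.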

Sequence of Signal transducer and activator of transcription 3 (Homo sapiens) (P40763 whole entry, looked up): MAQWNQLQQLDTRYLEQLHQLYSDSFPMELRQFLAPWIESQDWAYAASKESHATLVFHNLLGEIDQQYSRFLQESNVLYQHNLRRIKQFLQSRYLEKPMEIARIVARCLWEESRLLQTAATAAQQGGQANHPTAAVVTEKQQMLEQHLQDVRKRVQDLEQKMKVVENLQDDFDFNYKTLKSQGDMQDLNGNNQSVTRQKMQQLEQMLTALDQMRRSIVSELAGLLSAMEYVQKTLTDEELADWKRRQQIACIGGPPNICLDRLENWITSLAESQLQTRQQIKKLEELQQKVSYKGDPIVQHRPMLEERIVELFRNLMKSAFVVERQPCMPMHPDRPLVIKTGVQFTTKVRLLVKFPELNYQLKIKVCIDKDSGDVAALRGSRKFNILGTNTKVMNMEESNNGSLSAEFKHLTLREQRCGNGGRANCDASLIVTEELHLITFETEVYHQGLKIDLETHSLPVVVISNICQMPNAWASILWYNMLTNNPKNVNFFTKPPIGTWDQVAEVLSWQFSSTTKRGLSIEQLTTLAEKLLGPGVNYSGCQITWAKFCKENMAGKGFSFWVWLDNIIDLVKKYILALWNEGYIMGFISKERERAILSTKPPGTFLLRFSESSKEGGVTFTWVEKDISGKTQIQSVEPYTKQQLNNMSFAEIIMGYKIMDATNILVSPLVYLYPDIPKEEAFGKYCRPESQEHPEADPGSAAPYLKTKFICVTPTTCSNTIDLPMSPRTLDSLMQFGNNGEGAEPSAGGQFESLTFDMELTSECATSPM
Sequence of Transcription factor Sp1 (Homo sapiens) (P08047 whole entry, looked up, the tested form may be a part): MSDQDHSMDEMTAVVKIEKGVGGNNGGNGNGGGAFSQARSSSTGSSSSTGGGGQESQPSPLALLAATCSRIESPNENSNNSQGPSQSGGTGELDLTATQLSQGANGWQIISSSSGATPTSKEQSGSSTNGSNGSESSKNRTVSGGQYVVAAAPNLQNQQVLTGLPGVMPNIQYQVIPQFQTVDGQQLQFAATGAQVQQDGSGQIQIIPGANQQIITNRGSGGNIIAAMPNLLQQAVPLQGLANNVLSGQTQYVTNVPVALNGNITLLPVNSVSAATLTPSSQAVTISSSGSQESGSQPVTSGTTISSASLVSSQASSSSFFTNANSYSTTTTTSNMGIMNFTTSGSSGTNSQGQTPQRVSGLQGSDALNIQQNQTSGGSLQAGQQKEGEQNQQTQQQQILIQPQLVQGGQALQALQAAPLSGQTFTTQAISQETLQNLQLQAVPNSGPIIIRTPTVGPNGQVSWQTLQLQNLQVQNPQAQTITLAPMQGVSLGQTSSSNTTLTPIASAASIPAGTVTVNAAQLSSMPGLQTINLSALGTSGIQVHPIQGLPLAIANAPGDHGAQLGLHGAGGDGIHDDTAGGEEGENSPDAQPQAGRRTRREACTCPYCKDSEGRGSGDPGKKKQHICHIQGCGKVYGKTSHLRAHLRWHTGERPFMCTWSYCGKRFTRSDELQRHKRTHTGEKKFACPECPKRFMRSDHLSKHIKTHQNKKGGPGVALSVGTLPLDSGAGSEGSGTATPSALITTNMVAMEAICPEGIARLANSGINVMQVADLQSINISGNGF
Sequence of Paired box protein Pax-6 (Homo sapiens) (P26367 whole entry, looked up): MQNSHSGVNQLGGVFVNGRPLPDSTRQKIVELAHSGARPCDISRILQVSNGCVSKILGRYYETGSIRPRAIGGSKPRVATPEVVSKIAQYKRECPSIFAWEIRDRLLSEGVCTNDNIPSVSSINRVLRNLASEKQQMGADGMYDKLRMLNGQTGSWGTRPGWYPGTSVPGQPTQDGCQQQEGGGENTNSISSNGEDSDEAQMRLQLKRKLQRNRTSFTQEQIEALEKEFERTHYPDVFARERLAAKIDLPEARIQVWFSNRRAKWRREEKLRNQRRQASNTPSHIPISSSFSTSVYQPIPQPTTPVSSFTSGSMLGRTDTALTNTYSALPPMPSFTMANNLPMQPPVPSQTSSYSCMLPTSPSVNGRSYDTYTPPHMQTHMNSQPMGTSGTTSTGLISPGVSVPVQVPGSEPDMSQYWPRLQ

As for `CCC(C)(C)C(=O)OC1=C(c2ccc(Cl)cc2Cl)C(=O)OC12CCCCC2`, the result in test [1], in [2], in test [3], in [4], in test [5] and in test [6] was inactive. In addition, the molecule was classed as inactive in [7], in [8], in [9] and in test [10].
For `OCCOc1ccccc1`, the outcome in test [1], in [2], in [3], in [4], in [5] and in test [6] was inactive. The outcome in [7], in [8], in test [9] and in test [10] was inactive.
Take `CCOCN(C(=O)CCl)c1c(C)cccc1CC`: the result in test [1], in test [2], in [5], in test [6], in test [7] and in test [8] was inactive. Besides, the call in [9] and in [10] was inactive. Besides, the AC50 in test [3] is 0.468 µM (active).
On to `COC(=O)c1ccccc1S(=O)(=O)NC(=O)N(C)c1nc(C)nc(OC)n1`, for which the result in test [1], in test [2], in [4], in [6], in [7] and in [8] was inactive. In addition, the result in test [9] and in [10] was inactive. Moreover, in test [3], the AC50 was 64.7 µM (active).
As to `O=C(O)COc1ccc(Cl)cc1Cl`, the outcome in test [2], in [3], in test [6], in test [7], in test [8] and in test [9] was inactive. Also, the molecule was classed as inactive in test [10].
With `CNC(=O)CSP(=S)(OC)OC`, the outcome in [1], in test [2], in [3], in [4], in test [5] and in test [6] was inactive. Further, the molecule was called inactive in test [7], in [8], in test [9] and in [10].
With `CCCN(CCC)c1c([N+](=O)[O-])cc(C(F)(F)F)cc1[N+](=O)[O-]`, the result in test [1], in test [2], in test [4], in test [5], in test [6] and in test [7] was inactive. Besides, the result in test [8], in test [9] and in test [10] was inactive. Further, the AC50 in test [3] is 6.82 µM (active).
As to `O=[N+]([O-])/N=C1\NCCN1Cc1ccc(Cl)nc1`, the result in test [1], in [2], in test [5], in test [6], in [7] and in test [8] was inactive. Further, the call in test [9] and in [10] was inactive. Further, the AC50 in test [3] was 30.6 µM (active).
In the case of `CCN(CC)C(=O)SCc1ccc(Cl)cc1`, the result in [2], in test [6], in test [7], in [8], in test [9] and in test [10] was inactive. Also, the AC50 in [3] was 4.49 µM (active); in test [5], 19 µM (active).
As for `CCOc1nc(NC)nc(NC(=O)NS(=O)(=O)c2ccccc2C(=O)OC)n1`, the outcome in test [1], in [2], in [3], in test [4], in test [5] and in test [6] was inactive. Further, the molecule was called inactive in [7], in test [8], in test [9] and in test [10].
Consider `CC1(C)C(C=C(Cl)Cl)C1C(=O)OC(C#N)c1ccc(F)c(Oc2ccccc2)c1` (stereo unspecified), for which the outcome in test [1], in [2], in test [5], in test [6], in [7] and in test [8] was inactive. The outcome in [9] and in test [10] was inactive. Besides, the results for the AC50 in [3] and in test [4] were 2.93 µM (active) and 8.12 µM (active), respectively.
Regarding `COP(=S)(OC)Oc1ccc([N+](=O)[O-])cc1`, the result in test [1], in [2], in [3], in test [4], in test [5] and in test [6] was inactive. The molecule was classed as inactive in test [7], in test [8], in test [9] and in test [10].
As for `COP(=O)(OC)OC=C(Cl)Cl`, the molecule was classed as inactive in [2], in test [5], in test [6], in [7], in [8] and in test [9]. Further, the molecule was called inactive in [10]. The AC50 in [3] is 21.8 µM (active); in [4], 22.9 µM (active).
For `ClC1C(Cl)C(Cl)C(Cl)C(Cl)C1Cl` (stereo unspecified), the outcome in [2], in test [4], in [6], in test [7], in [8] and in test [9] was inactive. For the same molecule, in [10], the outcome was inactive. Moreover, the AC50 was 2.93 µM (active) [middle of 4 runs] in test [3]; 100 µM (active) and 70.3 µM (active) in test [7]; 67.6 µM (active) in test [8].

For the origin of these results see PubChem BioAssay (EPA / NIEHS).
